Where a name gives a salt, the structure may show the parent alone. ± gives the standard deviation.
test system: THP-1 macrophages infected with Mycobacterium tuberculosis H37Rv; assay: intracellular M.tb growth inhibition relative to DMSO (0) and 4 uM bedaquiline (100); higher = stronger inhibition of intracellular bacterial growth; conditions: 10 µM; 4 days
Experimental: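 OICR kinase inhibitor library screened in duplicate at 10 uM against THP-1 macrophages (PMA-differentiated) infected with M. tuberculosis H37Rv-pTEC27 (tdTomato RFP), 4 days at 37 C. Rows with complete host cell loss (placeholder inhibition 0, cell loss 100) were removed.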

Row | SMILES | intracellular M.tb growth inhibition [%]
1 | COc1cc(/C=C(\C#N)C(N)=O)cc(CSc2nc3ccccc3s2)c1O | 21 ± 6.4
2 | CC(C)c1cnn2c(NCc3ccccc3)cc(NCCCCCCN)nc12 [BS-181 hydrochloride] | 3.6 ± 5.1
3 | COc1cc(Oc2ccnc3cc(OC)c(OC)cc23)ccc1NC(=O)NC(C)c1nccs1 (racemic) | -40.9 ± 140
4 | O=C(C=Cc1ccccc1)NC(NC(=S)Nc1ccc(Cl)cc1)C(Cl)(Cl)Cl (stereo not given) | 12.9 ± 18
5 | Cc1ccc(-n2nc(C(C)(C)C)cc2NC(=O)Nc2ccc(OCCN3CCOCC3)c3ccccc23)cc1 | -1.53 ± 2.2
6 | CN(C)c1ccc(/C=C2/C(=O)Nc3ccccc32)cc1 | 5.91 ± 3.3
7 | c1ccc(-c2n[nH]c3c2oc2ccccc23)cc1 | 7.69 ± 11
8 | COc1cc(Nc2ncc3c(n2)-c2ccc(Cl)cc2C(c2c(F)cccc2OC)=NC3)ccc1C(=O)O | -73.6 ± 120
9 | COc1cccc2cc(-c3nc([C@H]4CC[C@H](C(=O)O)CC4)n4ncnc(N)c34)[nH]c12 [OSI-027 hydrochloride] | -318 ± 370
10 | CS(=O)(=O)CCNCc1nc(-c2ccc3ncnc(Nc4ccc(OCc5cccc(F)c5)c(Cl)c4)c3c2)cs1 | 37.8 ± 12
11 | COc1cc2ncnc(Nc3ccc(Cl)cc3F)c2cc1OC | 48.4 ± 20
12 | CCN(CCCOc1ccc2c(Nc3cc(CC(=O)Nc4cccc(F)c4)[nH]n3)ncnc2c1)CCOP(=O)(O)O | -79.3 ± 96
13 | CC[C@H](CO)Nc1nc(NCc2ccccc2)c2ncn(C(C)C)c2n1 [Roscovitine] | -23.1 ± 47
14 | COc1cc2/c(=N/c3ccc(Br)cc3F)nc[nH]c2cc1OCC1CCN(C)CC1 [Vandetanib] | 64.1 ± 6.5
15 | COc1cc2ncn(-c3cc(OCc4ccccc4C(F)(F)F)c(C(N)=O)s3)c2cc1OC | 38.7 ± 14
16 | COc1cc(Nc2ncc(F)c(Nc3ccc4c(n3)N(COP(=O)(O)O)C(=O)C(C)(C)O4)n2)cc(OC)c1OC | 11 ± 16
17 | Cc1cc2c(F)c(Oc3ncnn4cc(OC[C@@H](C)O)c(C)c34)ccc2[nH]1 [Brivanib] | -66.6 ± 160
18 | O=c1[nH]ccc2c(S(=O)(=O)N3CCCNCC3)cccc12 [HA 1100 hydrochloride] | -142 ± 180
19 | Nc1nc(Nc2ccc(S(N)(=O)=O)cc2)nn1C(=S)Nc1c(F)cccc1F [Cdk1/2 Inhibitor III] | -193 ± 240
20 | Nc1nc(OCC2CCCCC2)c2[nH]cnc2n1 | -15.1 ± 19

Row | SMILES | intracellular M.tb growth inhibition [%]
21 | NC(=O)c1sc2c([N+](=O)[O-])cc(C(F)(F)F)cc2[n+]1[O-] [Cyclapolin 9] | -65.9 ± 140
22 | COc1ccc2c3n(c(=NC(=O)c4cccnc4)nc2c1OC)CCN3 | -0.0325 ± 8.7
23 | O=S(=O)(c1cccc2cnccc12)N1CCCNCC1 [Fasudil HCl] | 6.96 ± 7.6
24 | Oc1ccc(-c2nc(-c3ccc(F)cc3)c(-c3ccncc3)[nH]2)cc1 | 8.19 ± 7.9
25 | Cc1cn(-c2cc(NC(=O)c3ccc(C)c(Nc4nccc(-c5cccnc5)n4)c3)cc(C(F)(F)F)c2)cn1 [Nilotinib] | -5.88 ± 8.3
26 | CN(C)CCOc1ccc(-c2nc(-c3ccncc3)c(-c3ccc4c(c3)CC/C4=N\O)[nH]2)cc1 | 35.2 ± 75
27 | CC[C@H](Nc1ncnc2[nH]cnc12)c1nc2cccc(F)c2c(=O)n1-c1ccccc1 | -236 ± 290
28 | CN1CCC(CNc2ccc3ncc(-c4cccc(OC(F)(F)F)c4)n3n2)CC1 | 89.1 ± 24
29 | NC(=O)c1ccc2nc(-c3ccc(Oc4ccc(Cl)cc4)cc3)[nH]c2c1 [Chk2 Inhibitor II] | 38.6 ± 14
30 | N#C/C(=C\c1ccc(O)c(O)c1)C(=O)Nc1ccccc1 | -35.4 ± 5.2
31 | Cc1cc(Nc2cc(N3CCN(C)CC3)nc(/C=C/c3ccccc3)n2)n[nH]1 | -329 ± 400
32 | Cn1cc(-c2ccc3nnc(Sc4ccc5ncccc5c4)n3n2)cn1 | -164 ± 130
33 | O=C1c2ccc(O)c(O)c2C(=O)c2c(O)ccc(O)c21 [Quinalizarin] | -115 ± 210
34 | COCC(=O)NC/C=C/c1ccc2ncnc(Nc3ccc(Oc4ccc(C)nc4)c(C)c3)c2c1 | 5.71 ± 95
35 | O=C(NOCC1CC1)c1cc(Br)c(F)c(F)c1Nc1ccc(I)cc1Cl | 59.8 ± 16
36 | Nc1nccc(-c2c(-c3ccc(F)cc3)ncn2C2CCCCC2)n1 | 42.4 ± 13
37 | FC(F)(F)c1ccc(/C=C/c2nc(COc3ccc(CCCCn4ccnn4)cc3)co2)cc1 [Mubritinib] | -50.5 ± 170
38 | O=[N+]([O-])c1ccc(-c2nc(-c3ccc(F)cc3)c(-c3ccncc3)[nH]2)cc1 | 36.6 ± 3.6
39 | Clc1ccc(Nc2nnc(Cc3ccncc3)c3ccccc23)cc1 [Vatalanib dihydrochloride] | -2.9 ± 24
40 | CCc1cncnc1N1CCN(Cc2nc3ccc(C(F)(F)F)cc3[nH]2)CC1 | 16.2 ± 23
